Screening data deposited in PubChem by NMMLSC.
MEKK2wt PB1 HTS: modulators of MEK5 binding to wildtype MEKK2, primary screen, biochemical, multiplex bead flow cytometry, Alexa488-MEK5 | Mitogen-activated protein kinase kinase kinase 2 (Homo sapiens), Q9Y2U5 | Alexa488-MEK5 binding to MEKK2 WT; actives lie on both sides | binding response (% of control), % at 10 µM | actives 1.1% (n = 290,000) | AID 1531, 2009; in the data active = binding response below about 67% or above about 130%
MEKK2 mut-MEK5: MEK5 binding signal on mutant MEKK2 PB1, primary screen, biochemical, multiplex bead flow cytometry, Alexa488-MEK5; Alexa488-MEK5 binding to MEKK2 mutant; percent response, % at 10 µM; actives 0.35% (n = 290,000); AID 1530, 2009; in the data active = percent response above about 24%, passing the limit was not always enough
MEKK3 PB1 HTS: modulators of MEKK3-MEK5 PB1 binding, primary screen, biochemical, wildtype MEKK3, multiplex bead flow cytometry, Alexa488-MEK5; Mitogen-activated protein kinase kinase kinase 3 (Homo sapiens), Q99759; bead-based flow cytometry, Alexa488-MEK5 binding to MEKK3; actives lie on both sides; 0 = blocked by unlabeled MEK5, 100 = vehicle; binding response (% of control), % at 10 µM; actives 1.4% (n = 290,000); AID 1529, 2009;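 active = binding response more than 3 SD above or below the average of its plate-row segment, actives on both sides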;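 note: Alexa488 bead fluorescence after subtracting the streptavidin-only scavenger bead signal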
Target sequence (Q99759 whole entry, looked up): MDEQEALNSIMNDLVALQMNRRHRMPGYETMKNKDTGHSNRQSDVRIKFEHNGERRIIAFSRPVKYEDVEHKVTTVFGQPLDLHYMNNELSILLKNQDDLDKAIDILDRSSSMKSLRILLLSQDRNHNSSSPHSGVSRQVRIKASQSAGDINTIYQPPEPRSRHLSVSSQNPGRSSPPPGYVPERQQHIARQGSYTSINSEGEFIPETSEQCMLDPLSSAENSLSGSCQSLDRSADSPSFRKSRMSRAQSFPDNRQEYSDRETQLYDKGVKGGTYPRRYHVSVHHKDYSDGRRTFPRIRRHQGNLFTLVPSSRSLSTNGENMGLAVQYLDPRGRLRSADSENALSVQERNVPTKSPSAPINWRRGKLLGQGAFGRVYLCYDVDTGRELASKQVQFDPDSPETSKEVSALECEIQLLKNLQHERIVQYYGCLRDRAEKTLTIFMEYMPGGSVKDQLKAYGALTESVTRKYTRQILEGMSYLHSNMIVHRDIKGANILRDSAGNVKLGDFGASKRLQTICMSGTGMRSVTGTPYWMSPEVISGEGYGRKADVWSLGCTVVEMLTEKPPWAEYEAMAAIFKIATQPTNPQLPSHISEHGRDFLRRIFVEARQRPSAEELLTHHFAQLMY
GRK2 inh: compounds blocking aptamer binding on GRK2 – biochemical, human GRK2, bead flow cytometry, HTS, primary screen; Beta-adrenergic receptor kinase 1 (Homo sapiens), P25098; FAM-aptamer displacement from GRK2; inhibition of aptamer binding, % at 10 µM; actives 0.59% (n = 330,000); AID 488847, 2010;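 active = inhibition of aptamer binding above 40%, roughly 3 SD of noise, on plates passing a quality check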;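 note: median bead fluorescence of bound FAM aptamer so fluorescent compounds give negative values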
GRK2 CP1: GRK2 aptamer-displacing inhibitors, retest, confirmation, biochemical, cherry pick 1, bead flow cytometry | actives 4% (n = 2,000) | shares compounds with GRK2 inh | bead-bound GRK2, FAM-aptamer displacement | AID 504451, 2011 | aptamer displacement, % at 10 µM;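 active = aptamer displacement above 40%, near three times the noise of non-fluorescent compounds, on plates passing quality checks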;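 note: negative values mostly reflect intrinsic compound fluorescence rather than true enhancement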
Aptamer quench 1: quenches fluorescent RNA aptamer, GRK2 hit artifact. shares compounds with GRK2 inh. Fluorescent RNA aptamer beads, quenching, flow cytometry; stronger effect = higher value. fluorescence change (kMESF span), kMESF (test concentration not listed). 110 tested, under 10 active. AID 504521;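 active = compounds whose bead fluorescence drops by more than 37 kMESF across the dose range, marking them as dye quenchers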
Aptamer quench SP: aptamer fluorescence quenching in GRK2 counter-screen. fluorescence response (% of DMSO), % at 10 µM. shares compounds with GRK2 inh. 2,000 tested, under 10 active. Carboxyfluorescein RNA aptamer on beads, flow cytometry quenching; stronger effect = lower value;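 active = compounds that quench the bead-bound fluorescent RNA probe, cutting fluorescence to under half of the solvent control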;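 note: counterscreen run without GRK2 so only probe quenching by compound is measured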
* hit, by the source's call; / = no result given. Hits are enriched below; roughly 2.5% of the tested compounds scored in any of these assays.

SMILES	MEKK2wt PB1 HTS	MEKK2 mut-MEK5	MEKK3 PB1 HTS	GRK2 inh	GRK2 CP1	Aptamer quench SP	others
Cc1ccc(S(=O)(=O)Nc2cccc(C(=O)NCC3(N4CCCCC4)CCCCC3)c2)cc1F	/	/	/	0	/	/
O=C1CN(C(=O)c2ccccc2F)c2ccccc2N1	100	-1	101	48*	1	96
CC(c1nc2ccccc2c(=O)[nH]1)N1CCOCC1 (stereo not given)	101	1	101	0	/	/
COc1ccc(OCc2cc(C(=O)NCC3CCCCO3)no2)c(Cl)c1 (stereo not given)	98	-10	102	1	/	/
NC(=O)C[C@H](N)c1cn([C@@H](CC(N)=O)C(=O)N2CCNCC2)nn1	/	/	/	49*	1	101
O=C(CC1SC(N2CCCCC2)=NC1=O)Nc1cccc(C(=O)NCc2ccc(F)cc2)c1 (stereo not given)	/	/	/	/	24	99	Aptamer quench 1=-30
COc1ccc2[nH]c3c(=O)n(/N=C/c4ccc(OC)c(CN5CCCC5)c4)c(C)nc3c2c1	98	-11	96	59*	-43	101
Cc1ccc2c(CC(=O)OCC(=O)N(CC(C)C)c3c(N)n(Cc4ccccc4)c(=O)[nH]c3=O)coc2c1	/	/	/	83*	0	114
CCCCNC(=O)Cn1c(=O)c2c(ncn2CCC(C)C)n(Cc2ccccc2)c1=O	96	0	100	1	/	/
CCOC(=O)c1cc[nH]c1C	98	-5	100	3	/	/
COc1ccccc1CNC(=O)c1cccc(NC(=O)c2ccccc2)c1	104	6	104	1	-2	95
COc1ccc(-c2nnc(C(C)Nc3cccc(C(=O)NC4CC4)c3)o2)cc1 (stereo not given)	/	/	/	11	2	100
CN(C)c1cccc(C(=O)OCc2cc(=O)oc3cc(O)ccc23)c1	114	6	109	54*	55*	101	Aptamer quench 1=4
COc1cccc(N2CC(C(=O)Nc3ccc(C(=O)OC(C)C)cc3)CC2=O)c1 (stereo not given)	98	-1	96	73*	1	101
Cc1ccc(S(=O)(=O)NCC(C)NS(=O)(=O)c2ccc(C)cc2)cc1 (stereo not given)	109	2	108	0	/	/
CCN(CCCNC(=O)Cn1ncc2c([nH]c3ccc(C)cc32)c1=O)c1ccccc1	102	0	102	48*	-2	98
COc1ccc2nc(SCC(=O)Nc3ccc4c(c3)OCCO4)[nH]c2c1	/	/	/	75*	99*	127	Aptamer quench 1=-29
Cc1ccc2[nH]c3c(=O)n(CC(=O)NCCCN(C)Cc4ccccc4)ncc3c2c1	108	6	99	0	/	/
Cc1oc2cc3oc(=O)c(CCC(=O)N(C)CC(=O)O)c(C)c3cc2c1C	101	0	103	0	/	/
CN(C)c1ccc(/C=C(\NC(=O)c2ccccc2)C(=O)NCCN2CCOCC2)cc1	96	0	96	0	/	/
NC(=O)[C@@H]1CCCCNc2c(F)cc([N+](=O)[O-])cc2C(=O)N[C@@H](CCCN=C(N)N)C(=O)NCC(=O)N1	108	7	104	0	/	/
CCCCCC/C=C/c1ccc([C@H]2[C@H]3C=CC[C@@H](C)[C@@H]3C(=O)N2Cc2ccccc2)c(F)c1	92	2	95	1	3	94
COc1cccc(N2CCN(C(=O)C3CCC(=O)N(C4CCCCCC4)C3)CC2)c1 (stereo not given)	104	1	104	0	/	/
CC(=O)COC(=O)c1cccc(N2C(=O)C3C4C=CC(C4)C3C2=O)c1 (stereo not given)	110	6	108	80*	2	104
N=c1oc2ccc(Br)cc2cc1C(=O)NC1CCCCCC1	103	4	104	4	/	/
Cc1ccc(C(C)C)cc1S(=O)(=O)Nc1cccnc1	96	-2	84	2	/	/
O=C(COc1cccc(F)c1)NNC(=O)Cc1ccc(S(=O)(=O)N2CCOCC2)s1	/	/	/	46*	0	95
COc1cc2c(cc1Cl)/C(=C\CCN(C)C)c1ccccc1S2	130	3	102	0	/	/
CC1Sc2ccc(S(=O)(=O)CCC(=O)Nc3ccccc3Cl)cc2NC1=O (stereo not given)	102	4	102	6	/	/
